Reference: the supplement of paper PMC6555819

What was measured:
Test in all cases: PBM binding z-score (relative to random genomic background probes); higher = stronger binding; sequences stand for … in GC…GCGATTGACAGCGTAGAATGAAGG
[1] = system: FXR:RXRa (NR concentration 270 nM, RXRa partner concentration 90 nM)
Method in brief: (§1)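 Regression normalization was applied to scanned fluorescence from custom Agilent 4×180K protein-binding microarrays. Before scanning, arrays were incubated 1 h with ligand-free nuclear receptor dimers, and binding was detected with antibodies against each partner (one per run). Binding z-scores use the random background probes as reference.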

[2] = system: LXRa:RXRa (NR concentration 270 nM, RXRa partner concentration 90 nM)
Method in brief: as §1

[3] = system: LXRa homodimer (NR concentration 270 nM)
Method in brief: as §1

[4] = system: LXRb:RXRa (NR concentration 270 nM, RXRa partner concentration 90 nM)
Method in brief: as §1

[5] = system: LXRb homodimer (NR concentration 270 nM)
Method in brief: as §1

[6] = system: PPARa:RXRa (NR concentration 270 nM, RXRa partner concentration 90 nM)
Method in brief: as §1

[7] = system: PPARg:RXRa (NR concentration 180 nM, RXRa partner concentration 90 nM)
Method in brief: as §1

[8] = system: PPARg:RXRa 270nM:90nM, anti-RXR (NR concentration 270 nM, RXRa partner concentration 90 nM)
Method in brief: as §1

[9] = system: PPARg:RXRa 30nM:10nM, anti-RXR (NR concentration 30 nM, RXRa partner concentration 10 nM)
Method in brief: as §1

[10] = system: PPARg:RXRa 90nM:30nM, anti-RXR (NR concentration 90 nM, RXRa partner concentration 30 nM)
Method in brief: as §1

[11] = system: PPARg:RXRa DBDmut IVT, anti-RXR (DBD mutation: RXRa K156A/R161A, NR concentration 270 nM, RXRa partner concentration 90 nM)
Method in brief: as §1

[12] = system: PPARg:RXRa IVT, anti-PPARg (NR concentration 270 nM, RXRa partner concentration 90 nM)
Method in brief: as §1

[13] = system: PPARg DBDmut:RXRa IVT, anti-PPARg (DBD mutation: PPARg1 K132A/R137A, NR concentration 270 nM, RXRa partner concentration 90 nM)
Method in brief: as §1

[14] = system: PPARg DBDmut IVT, anti-PPARg (DBD mutation: PPARg1 K132A/R137A, NR concentration 270 nM)
Method in brief: as §1

[15] = system: PPARg homodimer (NR concentration 180 nM)
Method in brief: as §1

[16] = system: PXR:RXRa (NR concentration 270 nM, RXRa partner concentration 90 nM)
Method in brief: as §1

[17] = system: PXR homodimer (NR concentration 270 nM)
Method in brief: as §1

[18] = system: RARa:RXR (NR concentration 270 nM, RXRa partner concentration 90 nM)
Method in brief: as §1

[19] = system: RARa homodimer (NR concentration 270 nM)
Method in brief: as §1

[20] = system: RARb:RXRa (NR concentration 270 nM, RXRa partner concentration 90 nM)
Method in brief: as §1

Row | Sequence | PBM binding z-score [1] | PBM binding z-score [2] | PBM binding z-score [3] | PBM binding z-score [4] | PBM binding z-score [5] | PBM binding z-score [6] | PBM binding z-score [7] | PBM binding z-score [8] | PBM binding z-score [9] | PBM binding z-score [10] | PBM binding z-score [11] | PBM binding z-score [12] | PBM binding z-score [13] | PBM binding z-score [14] | PBM binding z-score [15] | PBM binding z-score [16] | PBM binding z-score [17] | PBM binding z-score [18] | PBM binding z-score [19] | PBM binding z-score [20]
1 | ACTATTAGTTGAGACGAGGGCTACCGATAGGTTG | -0.0056 | -0.0365 | -0.197 | -0.414 | 0.162 | -0.477 | 0.7 | -0.127 | 0.174 | 0.0258 | 0.458 | 0.0737 | 0.772 | 0.929 | -0.361 | -0.232 | -0.105 | -0.544 | 0.451 | 0.191
2 | TCTAGTTGGTCAAAGGTCACTCACTCGAAATGCG | 5.38 | 5.18 | 3.77 | 5.13 | 2.23 | 6.16 | 11.5 | 10 | 10.6 | 12.1 | 3.67 | 6.11 | 2.62 | 1.66 | 4.97 | 5.78 | 1.56 | 7.3 | 3.14 | 4.93
3 | AGAATGAGGTTAAGACCAGGGAAACAGAATACAT | 2.32 | 1.88 | -0.015 | 1.61 | -0.233 | 3.48 | 2.1 | 2.15 | 0.945 | 1.71 | 2.74 | 2.42 | 1.4 | 1.16 | 0.773 | 1.03 | 0.319 | 1.92 | 0.687 | 1.85
4 | GATCCAGGGTCAAGGCCAGAGTACGCGTATTGAT | 6.77 | 4.23 | -0.34 | 3.91 | -0.536 | 5.78 | 5.86 | 5.78 | 2.2 | 4.41 | 2.29 | 3.75 | 0.299 | 0.301 | 2.21 | 4.33 | 0.0901 | 5.29 | 0.437 | 4.49
5 | GCGACTGGGGCAAAGCAGGTTACGATAAGGTTGG | 0.296 | -0.117 | -0.718 | 0.363 | -0.982 | 1.47 | 1.32 | 1.43 | -0.188 | 0.405 | 4.13 | 3.73 | -0.523 | -0.59 | 0.215 | 0.285 | -0.433 | 0.352 | -0.129 | 0.879
6 | TAGCTTAGGTCATGGGCCAGTATACCACGCGAAC | 4.7 | 3.6 | 0.14 | 2.77 | 0.0949 | 4.23 | 2.88 | 3.21 | 0.853 | 2.08 | 1.43 | 2.29 | 0.945 | -0.133 | 1.14 | 1.82 | -0.151 | 2.69 | 0.342 | 4.1
7 | AGAACGAGGGCACCCTGAGTTGATAGCAGAGTAG | 0.236 | 0.52 | -0.169 | -0.0951 | -0.924 | 1.6 | 1.55 | 1.27 | 0.134 | 0.693 | 3.24 | 2.84 | 0.579 | -0.333 | 0.0786 | 1.29 | 0.283 | 0.732 | -0.996 | 2.16
8 | AGAATCAGGTTATACGTAGATCAGGGAAGAAAGT | 0.826 | 0.893 | 0.313 | 0.875 | 0.265 | 1.63 | 1.11 | 1.38 | 0.762 | 0.859 | 3.66 | 2.1 | 1.47 | 0.861 | 0.756 | 0.61 | 0.471 | 0.799 | 0.86 | 0.961
9 | CCTTACGGGTCACTCCAGGTTATAGCCTCGGAGT | 4.87 | 7.57 | 1.87 | 5.01 | 0.105 | 4.56 | 3.61 | 3.83 | 1.17 | 2.46 | 2.45 | 3.8 | -1.39 | -0.526 | 1.18 | 4.66 | 0.0423 | 3.43 | 0.55 | 3.64
10 | ATCTTTAGGTAAAGTTCAGTGAAAGATCGATAGA | 0.994 | 1.72 | 1.25 | 1.18 | 0.781 | 1.87 | 2.25 | 3.13 | 1.43 | 2.95 | 1.08 | 1.4 | 0.514 | 1.26 | 0.959 | 2.02 | 1.36 | 1.27 | 0.483 | 2.65
11 | CGTACTGGGCCATTCAGAGGTCATTGATCATATG | 3.16 | 4.58 | 6.56 | 3.9 | 0.57 | 3.88 | 2.45 | 3.25 | 0.848 | 2.44 | 5.14 | 4.46 | 0.379 | 0.367 | 2.72 | 4.91 | 2.51 | 4.76 | 1.17 | 3.18
12 | CCTAGTTGGTAAGGAGGTCACACACCGGATATGA | 3.14 | 3.17 | 1.87 | 3.13 | 0.74 | 4.19 | 3.16 | 3.39 | 1.34 | 2.68 | 1.63 | 4.06 | 0.9 | 0.468 | 2.82 | 3.83 | 1.4 | 4.14 | 1.52 | 3.04
13 | GGAAGGAGGGCAAAGTTGATAGCATCTGTCGACG | 1.43 | 1.38 | 0.21 | 1.88 | 1.01 | 4.14 | 7.61 | 7.29 | 7.65 | 8.18 | 4.12 | 4.58 | 0.789 | 0.418 | 1.64 | 1.3 | 1.62 | 1.57 | 1.19 | 2.31
14 | GCAATTAGTTGAAAGGGCAACCGAATGATTCTCG | 0.0908 | 0.491 | 0.0352 | 0.496 | -0.314 | 2.69 | 3.22 | 5.14 | 3.49 | 5.31 | 0.317 | 1.39 | 0.151 | 0.483 | 0.967 | 0.692 | 0.161 | 1.46 | 1.18 | 2.15
15 | CCTATTAGTTGACCCTAAGGGCAACCGAAGCTCG | 4.38 | 3.57 | 1.02 | 3.56 | 1.04 | 4.53 | 1.6 | 3.34 | 0.981 | 2.19 | 0.775 | 1.82 | 0.412 | 0.556 | 3.19 | 4.25 | 1.16 | 4.62 | 2.32 | 2.93
